Hits are enriched below; roughly 2.1% of the tested compounds scored in any of these assays.
D2 ag-1 – agonists of human D2 dopamine receptor | activation, % at 2 µM | 340,000 tested, 0.53% active | AID 485358 | P14416 | HEK293 T-REx D2 cells, calcium flux agonist mode;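 active means activation over 3 SD above normal in the single-dose calcium agonist read, cut at about 30% in these data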
Target sequence (P14416 whole entry, looked up): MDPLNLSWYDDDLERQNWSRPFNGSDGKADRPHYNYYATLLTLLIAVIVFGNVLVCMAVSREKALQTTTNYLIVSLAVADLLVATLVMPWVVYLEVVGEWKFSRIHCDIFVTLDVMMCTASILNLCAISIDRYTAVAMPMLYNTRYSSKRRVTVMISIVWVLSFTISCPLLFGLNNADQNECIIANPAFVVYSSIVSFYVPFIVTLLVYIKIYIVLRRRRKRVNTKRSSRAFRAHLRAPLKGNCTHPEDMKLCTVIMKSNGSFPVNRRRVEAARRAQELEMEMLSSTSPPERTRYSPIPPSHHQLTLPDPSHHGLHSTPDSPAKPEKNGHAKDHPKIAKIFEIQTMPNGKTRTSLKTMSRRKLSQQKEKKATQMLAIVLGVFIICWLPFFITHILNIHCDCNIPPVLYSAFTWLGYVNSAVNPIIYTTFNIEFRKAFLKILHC
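HEK293 Trex D2 cells, tetracycline-induced, o/n 30 C 5% CO2; no-wash Ca dye, RT 30–90 min; 10-cycle baseline, 23 nl cpd added, kinetic Ca read 180 s; agonist hits = positive Ca response.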
D2 PAM-1 – human D2 receptor positive allosteric modulation. P14416. DiscoveRx D2 beta-arrestin cells, luminescence, 90 min; 100% = 57 uM dopamine signal. potentiation, % (concentration not given with the values). 360,000 tested, 0.23% active; in the data active means potentiation above about 50%; inconclusive means mostly about 30% to 49%
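PathHunter D2 cells, attached overnight at 37 deg C, received compound in DMSO plus dopamine at EC20 (50 nM final) for 90 min at 37 deg C. Beta-arrestin recruitment was read as luminescence after 1 h with detection reagent at ambient temperature.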
LDHA block – LDHA (human) enzyme inhibition; purified LDHA, NADH/diaphorase-resazurin fluorescence; stronger effect = lower value; AID 1347041; activity change, % (values are at about 110 or 230 µM); 480,000 tested, 0.15% active; P00338; in the data active means activity change below about -30%; inconclusive means mostly about -25% to -30%
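Resorufin fluorescence (ex540/em590), read at 0 and 20 min after diaphorase/resazurin addition, reports the NADH left after a 5 min room-temperature reaction of 2 nM human LDH5 with 0.06 mM NADH and 0.2 mM pyruvate.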
D2 PAM-2 – D2 dopamine receptor (human) potentiation | P14416 | HEK293 T-REx D2, calcium flux, EC20 dopamine potentiation | potentiation, % at 10 µM | 340,000 tested, 0.34% active | AID 485347;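 active means potentiation over 3 SD above the plate norm, cut at about 30% in these data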
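Cells plated with tetracycline inducer and held overnight at 30 C; calcium dye loaded 30–90 min at room temperature; baseline taken, compound added and read 180 s; EC20 dopamine then added and read 180 s.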
D2 antag – antagonizes the human D2 dopamine receptor; inhibition, % at 10 µM; 340,000 tested, 2% active; P14416; HEK293 TREx D2 cells, calcium flux, dopamine EC80; in the data active means inhibition above about 30%; inactive means below that, where a call was filed
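Overnight-induced (tetracycline, 30 C) HEK293 T-REx cells carrying force-coupled D2 receive a no-wash calcium dye, then compound, then EC80 dopamine at 180 s; signals are read kinetically throughout.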
D2 ag-2 – activates the human D2 dopamine receptor. DiscoveRx PathHunter D2 beta-arrestin, luminescence, 90 min; 100% = 57 uM dopamine signal. activation, % (concentration not given with the values). 360,000 tested, 0.084% active; in the data active means activation above about 40%; inconclusive means between about 15% and that limit
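Agonist mode: compounds alone added to overnight-plated D2 PathHunter cells for 90 min at 37 C, with 57 uM final dopamine (EC100) defining full response. Beta-arrestin recruitment detected by chemiluminescent reagent, read after 1 h at ambient temperature.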
Numbers stand for hits; . = inactive; ? = inconclusive; / = no result shown; ! = a repeat was not active.

SMILES | D2 ag-1 | D2 PAM-1 | LDHA block | D2 PAM-2 | D2 antag | D2 ag-2
O=C(NC1CCN(C(=O)Nc2cccc(Cl)c2)CC1)C1CCCCC1 | . | . | . | . | . | .
CS(=O)(=O)c1ccc(C(=O)Nc2c(Cl)cc(NC(=O)c3ccccn3)cc2Cl)cc1 | / | / | . | / | / | /
CC1CCCN(CCCNC(=O)c2cn(C)c3ccc(S(=O)(=O)N(C)C4CCCCC4)cc3c2=O)C1 (stereo not drawn) | . | . | . | . | 36.5 | .
NC(=O)CC(NC(=O)c1ccc(Cl)cc1)C(=O)NCCc1ccc(S(N)(=O)=O)cc1 (stereo not drawn) | . | . | . | . | . | .
O=C(NCc1ccccc1C(F)(F)F)C1CC(c2cc(C(F)(F)F)cc(C(F)(F)F)c2)=NO1 (stereo not drawn) | . | . | . | . | . | .
COC(=O)c1c(C)[nH]c(-c2cccc(OC)c2)c1C1C(=O)Nc2ccc(F)cc21 (stereo not drawn) | / | / | . | / | / | /
O=C(NCc1ccccc1)C1CCC(=O)N(CCCN2CCCC2=O)C1 (stereo not drawn) | . | . | . | . | . | .
Oc1ccc(O)c(C2C[C@@H]3CC[C@H]2C3)c1 (stereo partly drawn) | / | / | . | / | / | /
CCOc1ccc(CN2CCCC(CO)(Cc3ccc(F)cc3)C2)cc1 (stereo not drawn) | . | . | . | . | 68 | .
CCn1c(SCC(=O)NCc2ccc3c(c2)OCO3)nnc1-c1c[nH]c2ccccc12 | . | . | . | 34 | . | .
O=C(Nc1ccccc1C(F)(F)F)c1cc(=S)[nH]c2ccccc12 | / | / | . | / | / | /
CN(C)C=Nc1c(Br)cc(Br)c2nonc12 | 63 | . | . | . | . | .
Cc1ccccc1C(=O)NNC(=S)NC(=O)c1ccccc1 | 51 | . | . | . | . | .
CCc1c(C)sc(NC(=O)C2CCCCC2)c1C#N | / | / | . | / | / | /
CCCC(C#N)NC(=O)Cc1c[nH]c2ccccc12 (stereo not drawn) | / | / | . | / | / | /
COc1ccc(NC(=O)C(=O)c2c(C)[nH]c3ccccc23)cc1 | / | / | . | / | / | /
Cc1cc2cc(CNC(=S)Nc3cccc(Br)c3)ccc2[nH]1 | / | / | . | / | / | /
CCOc1ccccc1NC(=O)CN1CCc2ccccc2C1 | . | . | . | . | . | .
COC(=O)c1ccccc1OCCOc1ccccc1C(=O)OC | . | . | . | . | . | .
O=C(CSc1ncc(-c2ccc(F)cc2)n1Cc1ccco1)Nc1ccc2c(c1)OCO2 | . | . | . | . | 37 | .
Clc1ccc(OCc2ccc(-c3nc(-c4ccc(Br)o4)no3)o2)cc1 | / | / | . | / | / | /
COc1cc(NC(=O)c2ccccc2OCc2ccccc2)cc(OC)c1OC | . | 56 | . | . | . | .
COc1cc2c(cc1OC)C(c1ccc(Cl)c(Cl)c1)C1=C(CCCC1=O)N2 (stereo not drawn) | / | / | . | / | / | /
c1ccc2c(c1)CCCN2Cc1nnnn1CC1CCCO1 (stereo not drawn) | . | . | . | 32 | . | .
C=CCNC(=O)c1onc(CSc2ccccc2)c1C(=O)O | . | . | . | . | 31.8 | .
SMILES | D2 ag-1 | D2 PAM-1 | LDHA block | D2 PAM-2 | D2 antag | D2 ag-2
O=C(CN1CCc2ccccc2C1)Nc1ccc(Br)cc1 | . | . | . | . | 58 | .
Cc1ccc(-c2nn(-c3ccccc3)cc2C(=O)NCCCN2CCOCC2)cc1 | . | . | . | . | 31 | .
CCCCCCOC(=O)c1ccc(OC(=O)c2cccnc2)cc1 | . | . | . | . | . | .
CN(CC(=O)Nc1ccc2c(c1)OC1(CCCC1)O2)S(=O)(=O)c1cccs1 | / | / | . | / | / | /
Cc1cccc(CCNC(=O)C2CCCN(c3ncnc4c3nc3n4CCCCC3)C2)c1 (stereo not drawn) | . | . | . | . | . | .
O=C(CN1CCN(c2ccccn2)CC1)Nc1ccc(Oc2ccccc2)cc1 | / | . | . | / | / | 50
O=S(=O)(N/N=C/c1ccc(N2CCOCC2)cc1)c1ccc(Br)cc1 | . | . | . | 31 | . | .
Cc1cccc(C)c1Nc1nnc(SCC(=O)NC2CCS(=O)(=O)C2)s1 (stereo not drawn) | . | . | . | . | . | .
CC1CCC(C(C)C)C(OCCC[N+](C)(C)C)C1 (stereo not drawn) | / | / | . | / | / | /
COc1cc(C2CC(=O)Oc3c2c(=O)[nH]c2ccccc32)cc2c1OCO2 (stereo not drawn) | / | / | -38 | / | / | /
CCOc1ccc(NC(=S)NC(=O)Cc2ccccc2)cc1 | . | . | . | . | . | .
COc1cc(OC)c(OC)cc1CN1CCCC(C(=O)c2sccc2C)C1 (stereo not drawn) | . | . | . | . | . | .
COc1ccc(/C=C2\C(=O)ON=C2c2ccccc2)cc1 | . | . | -32 | . | . | .
CCCCOC(=O)c1ccc(OC(=O)c2cccnc2)cc1 | . | . | . | . | 31 | .
N#CC1=C(N)Oc2n[nH]c(-c3ccccc3)c2C12C(=O)N(Cc1cccc(F)c1)c1ccccc12 (stereo not drawn) | / | / | . | / | / | /
CN=c1scc(-c2ccccc2F)n1/N=C/c1ccc[nH]1 | . | . | . | . | . | .
CC(=O)CC1(O)C(=O)N(Cc2ccccc2)c2ccccc21 (stereo not drawn) | . | . | . | . | 61 | .
O=C(CSc1ncnc2ccccc12)Nc1ccc(F)c(F)c1 | / | / | . | / | / | /
Cc1ccc(CNCCCSc2nc(C)cc(C)n2)cc1 | . | . | . | . | 63 | .
CCC(NC(=O)C1CCC1)c1ccc(C)cc1 (stereo not drawn) | . | . | . | . | 36.7 | .
COc1cc(OC)c(C2=Nc3ccc(Br)cc3C(c3ccccc3)N2CC(=O)NN)cc1OC (stereo not drawn) | . | . | . | . | 78 | .
Cc1ccc(C(=O)NCCc2c[nH]c3ccccc23)c(C)c1 | . | . | . | . | 73.8 | .
CCN(CCNC(=O)c1ccc(CSc2nc3ccncc3[nH]2)cc1)c1ccccc1 | / | . | . | / | / | .
Cc1cccc(N2CCN(CCCNC(=O)C3CCCN(c4ncnc5c4nc4n5CCCCC4)C3)CC2C)c1 (stereo not drawn) | . | . | . | . | 56 | .
COc1ccc(C23CC4CC(CC(C4)C2)C3)cc1C(=O)NCCN(C)C | . | . | . | . | 33 | .
SMILES | D2 ag-1 | D2 PAM-1 | LDHA block | D2 PAM-2 | D2 antag | D2 ag-2
CC1(C)ON(C2CCCCC2)[C@H]2c3nc4ccccc4n3C[C@H]21 | . | . | . | . | 39 | .
COc1ccc(-c2nc(CSCC(=O)N3CCOCC3)c(C)o2)cc1OC | / | / | . | / | / | /
CCCOc1ccc(C(=O)NCC(c2cccs2)N(C)C)cc1OC (stereo not drawn) | . | . | . | . | . | .
COCCSc1ccccc1C(=O)N1CCN(c2ccccc2OC)CC1 | . | . | . | . | 38 | .
COc1ccc(-n2cc(CNCCc3cscn3)c(-c3ccccc3Cl)n2)cc1 | . | . | . | . | 48 | .
Cc1ccc[n+](C(C)C(=O)Nc2ccc(C)c([N+](=O)[O-])c2)c1 (stereo not drawn) | . | . | . | . | 42.8 | .
CC(=O)CCn1c(=O)n(CCC(C)=O)c(=O)n(CCC(C)=O)c1=O | . | . | . | 36 | . | .
CC(Cl)C(=O)NC(=O)Nc1ccccc1 (stereo not drawn) | / | / | . | / | / | /
COc1cc2ccccc2cc1C(=O)NCC(c1cccs1)N(C)C (stereo not drawn) | . | . | . | . | 56 | .
CC(=O)N1c2ccc(S(=O)(=O)NCC3CCC(C(=O)Nc4ccc(C)cn4)CC3)cc2CC1C (stereo not drawn) | . | . | . | 34 | . | .
